Compound activity: PubChem, several laboratories
CHOP inhibitor = inhibitors of CHOP induction in ER stress response. 3.8% of 220,000 active. CHO-K1 CHOP-promoter luciferase, tunicamycin-induced, 15-18 h. inhibition, % at 10 µM;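 active = compounds that reduced the stress-induced luciferase reporter signal by more than about 70% of percent inhibition, limit read from the data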
Arbovirus inh = arbovirus infection inhibition; AID 1251; 0.37% of 200,000 active; inhibition, % at 10 µM; arbovirus infection cell-based antiviral screen; in the data active = inhibition above about 30%
WT yeast gro inh = growth inhibition of WT yeast, mitochondrial fusion screen. inhibition, % at 10 µM. mitochondrial fusion phenotypic screen, WT strain. 2.1% of 190,000 active; in the data active = inhibition above about 58%; tested in S. cerevisiae
L major viab = Leishmania major promastigote growth inhibition. AID 1063. 9% of 200,000 active. inhibition, % at 10 µM. Leishmania major promastigotes, resazurin fluorescence viability; in the data active = inhibition above about 50%;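 also: promastigotes grown with compound for 44 hours at 28 °C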
A number is an active result; - = inactive; . = not tested or not shown. Sampled rows, rich in hits. Any-hit rate of the full collection: about 12%.

SMILES	CHOP inhibitor	Arbovirus inh	WT yeast gro inh	L major viab
Cc1cc(C)c(Cn2cnc(-c3ccc([N+](=O)[O-])cc3)c2)c(C)c1	76	-	60	-
CCOC(=O)c1sc(N)c(C(=O)Nc2ccccc2OC)c1C	-	-	-	-
O=C(COS(=O)c1ccccc1)Nc1cc(Cl)ccc1N1CCOCC1 (centres undefined)	-	-	-	-
Cc1nc(-c2ccccc2)sc1C(=O)/C=C/c1ccc(Cl)cc1	-	-	-	63
Cc1cc(=O)[nH]c(SCC(=O)NCC2CCCCC2)c1C#N	-	-	-	-
CN=c1scc(-c2ccccc2F)n1/N=C/c1ccc(O)c(O)c1O	-	-	-	-
Cc1cc(C(F)(F)F)c2c(=O)[nH]c(=O)n(Cc3ccccc3)c2n1	-	-	-	-
COc1ccc(C(=O)Nc2ccc(C)cc2C(=O)c2ccccc2)cc1	-	-	-	98.7
CCCCCC(O)CCCC(=O)O (centres undefined)	-	.	.	.
CN1CCc2c(cc(O)c(O)c2Cl)C(c2cccc(Cl)c2)C1 (centres undefined)	-	.	.	.
CC(C)=CCc1c2c(c3occ(-c4ccc(O)cc4)c(=O)c3c1O)C=CC(C)(C)O2	76	-	-	-
COc1ccc(N2CCN(C(c3cccc(OC)c3OC)c3nnnn3C3CCCC3)CC2)cc1 (centres undefined)	74	-	-	72
CC1(C)CC2=C(CO1)C(=S)NC(c1ccccc1)N2CC1CCCO1 (centres undefined)	-	.	.	.
COc1ccc(N2CCN(C(=O)CCCN3C(=O)c4cccc5cccc(c45)C3=O)CC2)cc1	-	-	.	98
CC1CN=C(c2cccn2Cc2ccc(F)cc2Cl)O1 (centres undefined)	71.6	-	-	-
CCOC(=O)c1cc2c(nc1C)-c1cc(Cl)cc(Cl)c1OC2O (centres undefined)	88.7	-	-	-
CCCn1c(=N)n(CCOCCOCCn2c(=N)n(CCC)c3ccccc32)c2ccccc21	.	.	.	88
COc1ccc(C(=O)Nc2nc3ccccc3[nH]2)cc1S(=O)(=O)N1CCCC1	-	-	-	59
Cc1ccc(-c2noc(CSc3nnc(Cc4ccccc4)n3-c3cccc(C)c3)n2)cc1	-	-	-	80
CON/C=C(\C=Nc1ccc(Cl)cc1Cl)c1ncc(C(F)(F)F)cc1Cl	-	-	-	-
S=C1NC2=C(CCC/C2=C\c2ccccc2)C(c2ccccc2)N1 (centres undefined)	-	-	-	-
Cc1ccnc(NC(=O)CSc2nnc3c(n2)[nH]c2ccccc23)c1	-	-	-	-
CCCCCCCCCCCCCCCCCCOC[C@H](COP(=O)([O-])OCC[N+](C)(C)C)OC	-	.	.	.
CC(C)Oc1ccc(C(=O)CCN2CCCCC2)cc1	-	-	-	90
C=CCN1C(=O)SC(Cc2cccc(OC)c2O)C1=O (centres undefined)	-	-	-	-
SMILES	CHOP inhibitor	Arbovirus inh	WT yeast gro inh	L major viab
COc1ccc(N(CC(=O)NCc2ccccc2)C(=O)Cn2nnc(-c3ccccc3F)n2)cc1OC	-	-	-	-
CCOc1ccc(NC(=O)CC2C(=O)N(C)C(=S)N2Cc2ccc3c(c2)OCO3)cc1 (centres undefined)	-	-	-	-
COc1ccc(Nc2ncnc3ccccc23)c(OC)c1	-	-	-	-
CC(O)CNCc1ccc(-c2ccccc2)cc1 (centres undefined)	-	-	-	89.1
CN1CCCCc2c1nc1ccccc1c2N (tested in a mixture with another compound)	-	-	-	92
COC(=O)c1cc2occc2n1Cc1nc(-c2ccc(Cl)cc2)oc1C	-	-	-	-
CCCCNC(=O)CSc1nnc(Cc2ccccc2)n1CC	-	-	-	-
Cc1ccc(N(CC(=O)Nc2ccccc2-c2ccccc2)S(=O)(=O)c2ccccc2)c(C)c1	-	-	-	-
CC(C)(C)c1ccc(Cn2cnc(-c3ccc([N+](=O)[O-])cc3)c2)cc1	-	-	-	89
N#CCC(=O)Nc1ncc(Cc2ccccc2Cl)s1	-	-	-	-
O=c1cc(CSc2nnnn2-c2ccccc2)nc(Nc2ccc(F)cc2)[nH]1	-	31	-	-
COc1ccc(S(=O)(=O)N2CCCCC2)cc1NC(=O)c1ccc(=O)[nH]c1	-	-	-	-
CCOC(=O)N1CCN(CC(=O)Nc2ccc([N+](=O)[O-])cc2C(=O)Nc2ccccc2F)CC1	-	-	-	75
CCOC(=O)NC(NC(=S)Nc1ccc(OC)cc1)C(Cl)(Cl)Cl (centres undefined)	-	-	-	-
Cn1c(CCN2CCCCC2)nc2cc(NS(=O)(=O)c3ccc(Cl)cc3)ccc21	-	-	-	.
Cn1ccnc1C1CCCCN1Cc1nc(-c2ccc(Cl)cc2)no1 (centres undefined)	-	-	-	-
CC(=O)NNC(=O)CN1C(=O)/C(=C/c2ccccc2)SC1=S	-	.	.	.
COc1ccccc1CCN1C(=S)NC(C)(C)CC1(C)O (centres undefined)	-	-	70.0	-
O=CNCC(=O)NCCc1ccc(Cl)cc1	-	36.7	-	-
Cc1cc(C)nc(N2N=C(C(F)(F)F)CC2=O)n1	-	.	.	.
CCCC(=O)NC(c1cccs1)c1cc([N+](=O)[O-])c2cccnc2c1O (centres undefined)	-	-	-	-
